# Sampled rows, rich in hits. Any-hit rate of the full collection: about 3.8%.
# ERa SRC1 pot – enhancers of ERα–SRC-1 coactivator binding, primary screen, biochemical, TR-FRET, ERα LBD, low estradiol; 86,000 compounds, 1.3% hits; AID 639, 2007; TR-FRET ERalpha-LBD/SRC-Cy5 coactivator binding, 2 h; 100 = basal binding, no effect; coactivator binding (% of control), % at 25.6 µM; Estrogen receptor (Homo sapiens), P03372; in the data active = activity above about 200%;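 also: binding measured in presence of low estradiol as agonist stimulus; 0% = peptide alone without receptor and 100% = receptor with peptide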
# Target sequence (P03372 whole entry, looked up, the tested form may be a part): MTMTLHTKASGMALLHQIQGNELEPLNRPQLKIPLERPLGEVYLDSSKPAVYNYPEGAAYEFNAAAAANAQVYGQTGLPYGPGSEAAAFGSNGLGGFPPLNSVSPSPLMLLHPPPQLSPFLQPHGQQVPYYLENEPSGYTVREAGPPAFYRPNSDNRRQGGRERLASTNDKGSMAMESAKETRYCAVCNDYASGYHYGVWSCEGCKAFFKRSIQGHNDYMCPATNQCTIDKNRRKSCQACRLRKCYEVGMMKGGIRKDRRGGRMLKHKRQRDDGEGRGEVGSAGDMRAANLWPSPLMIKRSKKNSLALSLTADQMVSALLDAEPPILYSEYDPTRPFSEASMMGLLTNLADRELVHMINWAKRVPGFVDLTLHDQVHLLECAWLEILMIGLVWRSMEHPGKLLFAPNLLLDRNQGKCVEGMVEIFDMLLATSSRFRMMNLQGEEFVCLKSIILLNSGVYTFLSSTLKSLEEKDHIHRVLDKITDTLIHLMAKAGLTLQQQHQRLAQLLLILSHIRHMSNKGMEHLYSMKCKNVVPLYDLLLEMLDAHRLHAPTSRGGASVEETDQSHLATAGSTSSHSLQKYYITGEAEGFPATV
# Candida biofilm – clotrimazole potentiators killing Candida biofilms, primary screen, with clotrimazole, Alamar Blue; C. albicans biofilm + clotrimazole; inhibition, % at 6 µM; 85,000 compounds, 0.14% hits; AID 834, 2007;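 active = inhibition above 20%; inactive = inhibition below 20%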;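 also: preformed 24 hr biofilms exposed to compound for 48 hr; 0% = biofilm without compound and 100% = blank killed by clotrimazole plus chlorhexidine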
# Smad3 FoxH1 inh – Smad3/FoxH1 peptide binding inhibitors, primary screen, biochemical, TR-FRET. 88,000 compounds, 0.29% hits. TR-FRET Smad3/Dy647-FoxH1 peptide binding, europium anti-His. Mothers against decapentaplegic homolog 3 (Homo sapiens), P84022. inhibition, % at 25 µM;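 active = compounds that reduce the energy-transfer binding signal between the protein and its labelled peptide by more than half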;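 also: 0% = Smad3 plus labelled peptide maximal FRET and 100% = peptide-only background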
# ERb coact inh – inhibitors of ERβ-SRC1 coactivator interaction, primary screen, biochemical, TR-FRET, ERβ LBD, SRC-1 peptide; 86,000 compounds, 1.3% hits; inhibition, % at 25.6 µM; TR-FRET ER-beta LBD / SRC1-Cy5 peptide binding; receptor agonist-loaded with 1 µM estradiol; Estrogen receptor beta (Homo sapiens), Q92731;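 active = compounds whose percent inhibition of the receptor-coactivator binding signal exceeds about 50% in the single-dose screen, limit read from the data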;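 also: 0% = receptor plus peptide wells without compound and 100% = peptide-only wells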
# ERa SRC1 inh – ERα–SRC-1 coactivator interaction inhibitors, primary screen, biochemical, TR-FRET, ERα LBD, estradiol-bound; Estrogen receptor (Homo sapiens), P03372; TR-FRET ER-alpha LBD / SRC-1 peptide; inhibition, % at 25.6 µM; 86,000 compounds, 1.7% hits; AID 629, 2007; in the data active = inhibition above about 50%;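 also: 0% = receptor plus peptide control and 100% = peptide only without receptor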
# An asterisk follows results filed as active; / = no result shown; [ ] = dose if it differs, or a comment.
SMILES,ERa SRC1 pot,Candida biofilm,Smad3 FoxH1 inh,ERb coact inh,ERa SRC1 inh
C[N+](C)(C)[C@H](Cc1c[nH]c(=S)[nH]1)C(=O)O,/,/,-8.0,/,/
Cc1noc(C)c1COC(=O)c1cc2c(C)nn(-c3ccc(F)cc3)c2s1,150.1,5.5,8.8,58.6*[fluorescence artefact?],74.1*[fluorescence artefact?]
COc1ccc(OC)c2sc(NC(=O)c3ccc(Br)s3)nc12,126.5,7.4,-31.3,70.0*[fluorescence artefact?],81.9*[fluorescence artefact?]
C=CCNc1nc(-c2cccc(OC)c2O)nc2ccccc12,84.5,5.3,-0.6,28.5,58.0*
COc1ccc(CC(=O)Nc2ccc(-c3nc4cc(C)ccc4o3)c(O)c2)cc1OC,122.0,8.2,-69.5,53.4*[fluorescence artefact?],89.8*[fluorescence artefact?]
N#Cc1c(SCC(N)=O)nsc1SCc1ccccc1Cl,104.6,9.6,4.6,98.9*[fluorescence artefact?],10.9
CCOc1ccc(NC(=O)CCn2c(=O)[nH]c3ccsc3c2=O)cc1,114.3,/,12.7,-1.5,4.5
Clc1ccc(-c2nc(-c3ccccn3)no2)cc1Cl,264.7*,5.5,-3.3,17.3,26.9
Cc1cccc2cc(C#N)c(N3CCN(C)CC3)nc12,113.2,0.3,13.5,6.7,1.8
O=C(NCc1ccco1)N1c2ccccc2Sc2ccccc21,99.7,3.6,-7.5,-4.5,1.9
O=C(NCc1ccco1)c1c[nH]c2ccc(S(=O)(=O)N3CCOCC3)cc2c1=O,74.0,1.1,-10.2,9.4,12.8
[Cu].c1ccc2c(c1)-c1nc-2nc2[n-]c(nc3nc(nc4[n-]c(n1)c1ccccc41)-c1ccccc1-3)c1ccccc21,/,/,-7.6,/,/
O=C(Nc1ccc2oc(-c3ccccc3)nc2c1)c1ccc2c(c1)OCCO2,147.6,0.2,8.0,18.2,37.4
Cc1c(Cl)cccc1NC(=O)C[C@H]1Sc2ccccc2NC1=O,/,/,3.2,/,/
O=C(COC(=O)C1CCCCC1C(=O)N1CCc2ccccc21)NCc1ccco1 (centres undefined),83.2,-7.2,9.8,41.7,50.1*[fluorescence artefact?]
Cc1cc(C)cc(OCc2nnc(SCC(=O)c3ccc(Br)cc3)o2)c1,201.8*,2.2,9.5,-18.1,-19.5
CCOC(=O)C1CCCN(C(=O)c2cc3ncc(Br)cn3n2)C1 (centres undefined),41.6,8.0,9.5,60.1*[fluorescence artefact?],56.9*
O=C1c2ccccc2C(=O)N1c1ccc(Cc2ccc(N3C(=O)c4ccccc4C3=O)cc2)cc1,/,/,9.9,/,/
O=c1[nH]c2cc3c(cc2cc1CN(Cc1cccs1)Cc1nnnn1Cc1ccco1)OCCO3,123.8,7.8,7.3,49.5,51.0*
C[C@@]1(CO)[C@H](O)CC[C@]2(C)[C@@H]1CC[C@H]1C[C@H]3C[C@]12CC[C@@]3(O)COC(=O)CN,/,/,-3.1,/,/
Cc1onc(-c2ccccc2Cl)c1C(=O)NCc1ccco1,40.8,2.1,23.0,53.5*,86.3*[fluorescence artefact?]
O=C1/C(=C\c2ccccc2)[C@@H](NC2CCCCC2)c2ccccc21,/,/,25.0,/,/
Cc1[nH]c2ccc(-c3nnc(SCC(=O)c4ccc(F)cc4)o3)cc2c1C,126.0,4.6,-23.1,54.9*[fluorescence artefact?],64.5*[fluorescence artefact?]
COc1cc(C(c2sc3nc(C)nn3c2O)N2CCc3ccccc3C2)cc(OC)c1OC (centres undefined),105.9,12.5,-2.9,-2.0,-5.9
O=C1CC(N2CCCc3ccccc32)C(=O)N1c1ccccc1Cl (centres undefined),95.0,4.5,0.2,-3.9,1.2
SMILES,ERa SRC1 pot,Candida biofilm,Smad3 FoxH1 inh,ERb coact inh,ERa SRC1 inh
CCOC(=O)Cc1csc(NC(=O)CC)n1,120.7,0.8,-1.9,-2.3,-1.2
O=C(Nc1ccc(-n2nncc2-c2ccco2)cc1)c1cc2ccccc2oc1=O,185.9,-0.2,42.6,65.2*[fluorescence artefact?],69.5*
Cc1cccn2c(=O)c3cc(C#N)c(=O)n(Cc4cccnc4)c3nc12,121.8,-1.8,-0.1,-4.3,-4.3
Cn1c(C(=O)NC2CCCCCC2)cc2c(=O)n(C)c3ccccc3c21,223.3*[fluorescence artefact?],0.2,0.1,28.4,22.8
CN(CC(=O)NCCN1CCN(Cc2ccccc2)CC1)S(=O)(=O)c1cccc2nsnc12,764.1*[fluorescence artefact?],-1.1,4.8,5.4,3.6
O=c1[nH]c2cc3c(cc2cc1CN(Cc1ccccc1)Cc1nnnn1Cc1ccco1)OCCO3,216.3*,3.8,4.5,25.8,20.3
COc1ccc(C(=O)CSc2nnc(-c3ccc(C)cc3)o2)cc1,98.9,5.8,12.4,23.8,51.4*[fluorescence artefact?]
CCC(=O)Oc1ccc(/C(CC)=C(\CC)c2ccc(OC(=O)CC)cc2)cc1,376.4*,11.4,-8.7,-0.5,-2.8
Cc1ccc2[nH]c3c(c2c1)CN(C(=O)CN1CCCc2ccccc21)CC3,99.6,3.5,10.1,-5.7,-9.5
COc1ccc(OCCCC(=O)NCC(C)C)cc1,107.6,64.5*,-0.1,-4.7,-0.6
Nc1cc(S(N)(=O)=O)ccc1SSc1ccc(S(N)(=O)=O)cc1N,/,/,21.4,/,/
O=C(Nc1cccc(Cl)c1Cl)C1CCN(c2ncccn2)CC1,206.2*,6.4,1.9,-6.1,-9.0
c1ccc(Cn2nnc3c(NCc4ccc5c(c4)OCO5)nc(C4CC4)nc32)cc1,55.8,5.4,-10.8,43.3,78.8*[fluorescence artefact?]
Cc1cc(C)nc(NC2=NCCN2C(=O)Nc2ccc(Cl)c(Cl)c2)n1,970.5*,6.6,10.0,14.3,-53.8
NCCSCCC(=O)O,/,/,39.2,/,/
Cc1ccccc1CNc1nc(N)n(-c2ccccc2)n1,117.2,20.4*,10.8,-2.2,-5.8
CC(C)(N=NC(C)(C)C(=N)N)C(=N)N,/,/,2.0,/,/
O=C(NCCCN1CCOCC1)c1cc2c(=O)[nH]c3ccccc3c2s1,223.7*,9.9,-0.5,-8.0,-5.0
COC(=O)CC(=O)CSc1nc2c(cc1C#N)CCCCC2,107.3,1.3,-9.2,2.0,-4.0
O=S(=O)(Nc1ccc(-c2nc3cccnc3s2)cc1)c1cccs1,175.0,3.2,4.7,21.5,23.9
CCN(CC)C(=O)Cn1cnc2sc(C(=O)Nc3cc(OC)c(OC)c(OC)c3)c(C)c2c1=O,102.0,4.3,1.7,-25.4,11.4
CCN1CCCC1CNC(=O)CSc1cc(=O)n(C)c2cc(Cl)ccc12 (centres undefined),112.2,7.6,53.2*[fluorescence artefact?],-14.4,6.3
COc1cccc(-n2nnc3c(=O)n(Cc4ccc(F)cc4)cnc32)c1,108.8,2.5,-9.7,-2.1,-2.4
CC(C)CSc1nnc2c(n1)[nH]c1ccccc12,178.4,5.0,16.1,38.5,47.8
CSc1nc(NCc2ccco2)c2ccccc2n1,98.1,5.7,41.1,3.6,54.5*
SMILES,ERa SRC1 pot,Candida biofilm,Smad3 FoxH1 inh,ERb coact inh,ERa SRC1 inh
O=c1c2ccccc2nc(CSc2nnnn2-c2ccccc2)n1-c1ccccc1Cl,97.5,/,18.6,58.8*[fluorescence artefact?],78.4*[fluorescence artefact?]
Cc1cc2cc(CN3C(=O)c4ccccc4C3=O)ccc2n1C,299.7*[fluorescence artefact?],-1.4,27.4,8.7,-2.6
Cc1ccc(C)c(N2CCN(C(=O)CNS(=O)(=O)c3cccs3)CC2)c1,94.3,7.0,1.6,-4.3,-6.5
O=C(O)CNC(=O)[C@H]1NC(C(F)(F)F)(C(F)(F)F)OC1(C(F)(F)F)C(F)(F)F,/,/,-4.0,/,/
O=C(CN1CCCc2ccccc21)NC(=O)NCc1ccco1,75.1,12.4,-3.1,29.5,32.5
O=C(Nc1ccc2c(c1)OCO2)C1CCN(C(=O)CSc2ncnc3ccccc23)CC1,60.3,7.7,0.1,46.5,54.5*[fluorescence artefact?]
CCC(=O)Nc1nonc1-c1nc2ccccc2n1Cc1ccc(Cl)c(Cl)c1,109.3,7.8,7.0,51.4*[fluorescence artefact?],57.8*[fluorescence artefact?]

# Screens deposited in PubChem BioAssay by several laboratories.
